# From the supplement of paper PMC6555819
# Key:
# Assay in all cases: PBM binding z-score (relative to random genomic background probes); higher = stronger binding; sequences stand for … in GC…GCGATTGACAGCGTAGAATGAAGG
# [1] = tested on: FXR:RXRa (NR concentration 270 nM, RXRa partner concentration 90 nM)
# Procedure, shortened: (§1)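 Ligand-free nuclear receptor dimers were applied to custom Agilent 4×180K protein-binding microarrays whose double-stranded probes carried direct-repeat seeds, single-nucleotide variants, half-site ablations and random human genomic background sequences in 34-nt variable regions. Incubation lasted 1 h. Binding z-scores were computed against the random background probes from regression-normalized fluorescence.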
# [2] = tested on: LXRa:RXRa (NR concentration 270 nM, RXRa partner concentration 90 nM)
# Procedure, shortened: as §1
# [3] = tested on: LXRa homodimer (NR concentration 270 nM)
# Procedure, shortened: as §1
# [4] = tested on: LXRb:RXRa (NR concentration 270 nM, RXRa partner concentration 90 nM)
# Procedure, shortened: as §1
# [5] = tested on: LXRb homodimer (NR concentration 270 nM)
# Procedure, shortened: as §1
# [6] = tested on: PPARa:RXRa (NR concentration 270 nM, RXRa partner concentration 90 nM)
# Procedure, shortened: as §1
# [7] = tested on: PPARg:RXRa (NR concentration 180 nM, RXRa partner concentration 90 nM)
# Procedure, shortened: as §1
# [8] = tested on: PPARg:RXRa 270nM:90nM, anti-RXR (NR concentration 270 nM, RXRa partner concentration 90 nM)
# Procedure, shortened: as §1
# [9] = tested on: PPARg:RXRa 30nM:10nM, anti-RXR (NR concentration 30 nM, RXRa partner concentration 10 nM)
# Procedure, shortened: as §1
# [10] = tested on: PPARg:RXRa 90nM:30nM, anti-RXR (NR concentration 90 nM, RXRa partner concentration 30 nM)
# Procedure, shortened: as §1
# [11] = tested on: PPARg:RXRa DBDmut IVT, anti-RXR (DBD mutation: RXRa K156A/R161A, NR concentration 270 nM, RXRa partner concentration 90 nM)
# Procedure, shortened: as §1
# [12] = tested on: PPARg:RXRa IVT, anti-PPARg (NR concentration 270 nM, RXRa partner concentration 90 nM)
# Procedure, shortened: as §1
# [13] = tested on: PPARg DBDmut:RXRa IVT, anti-PPARg (DBD mutation: PPARg1 K132A/R137A, NR concentration 270 nM, RXRa partner concentration 90 nM)
# Procedure, shortened: as §1
# [14] = tested on: PPARg DBDmut IVT, anti-PPARg (DBD mutation: PPARg1 K132A/R137A, NR concentration 270 nM)
# Procedure, shortened: as §1
# [15] = tested on: PPARg homodimer (NR concentration 180 nM)
# Procedure, shortened: as §1
# [16] = tested on: PXR:RXRa (NR concentration 270 nM, RXRa partner concentration 90 nM)
# Procedure, shortened: as §1
# [17] = tested on: PXR homodimer (NR concentration 270 nM)
# Procedure, shortened: as §1
# [18] = tested on: RARa:RXR (NR concentration 270 nM, RXRa partner concentration 90 nM)
# Procedure, shortened: as §1
# [19] = tested on: RARa homodimer (NR concentration 270 nM)
# Procedure, shortened: as §1
# [20] = tested on: RARb:RXRa (NR concentration 270 nM, RXRa partner concentration 90 nM)
# Procedure, shortened: as §1
Sequence,PBM binding z-score [1],PBM binding z-score [2],PBM binding z-score [3],PBM binding z-score [4],PBM binding z-score [5],PBM binding z-score [6],PBM binding z-score [7],PBM binding z-score [8],PBM binding z-score [9],PBM binding z-score [10],PBM binding z-score [11],PBM binding z-score [12],PBM binding z-score [13],PBM binding z-score [14],PBM binding z-score [15],PBM binding z-score [16],PBM binding z-score [17],PBM binding z-score [18],PBM binding z-score [19],PBM binding z-score [20]
TAGCCTAGGTCATTGGGCCACTATAGTACGCATC,4.39,3.9,1.1,3.05,0.679,3.99,4.65,4.12,1.41,3.18,3.5,4.5,0.0417,-0.0772,0.995,1.63,-0.211,2.14,-0.101,3.49
ATCTCAAGGTAAGACTCAGTTCAGTGAAGAACGC,0.749,0.642,0.594,0.258,0.655,0.216,0.033,0.104,0.217,0.104,0.2,0.426,0.753,0.498,0.782,1.47,1.54,0.694,1.1,0.614
ATATGTAGGTAAGCTGGGGTCATTCAGACTAGGC,4.33,4.31,1.73,4.3,1.58,4.98,4.31,4.65,2,3.77,6.08,5.46,1.69,1.13,1.48,6.07,3.4,5.45,0.719,2.67
TTACCAAAGTGAGCTGAGGTCGTTGATCCAACTC,0.648,0.0425,-0.525,0.222,-1.12,0.635,-0.509,-0.168,0.0696,-0.371,-0.795,-0.309,-0.436,-0.706,-0.866,2.11,0.201,1.44,-1.13,0.34
